{"source": "PubChem BioAssay", "note": "Values without a mark were called inactive. How the calls were made is not given here.", "data": [{"target": "Pantothenate synthetase (Mycobacterium tuberculosis (strain ATCC 25618 / H37Rv)) (UniProt P9WIL5)", "sequence (P9WIL5 whole entry, looked up)": "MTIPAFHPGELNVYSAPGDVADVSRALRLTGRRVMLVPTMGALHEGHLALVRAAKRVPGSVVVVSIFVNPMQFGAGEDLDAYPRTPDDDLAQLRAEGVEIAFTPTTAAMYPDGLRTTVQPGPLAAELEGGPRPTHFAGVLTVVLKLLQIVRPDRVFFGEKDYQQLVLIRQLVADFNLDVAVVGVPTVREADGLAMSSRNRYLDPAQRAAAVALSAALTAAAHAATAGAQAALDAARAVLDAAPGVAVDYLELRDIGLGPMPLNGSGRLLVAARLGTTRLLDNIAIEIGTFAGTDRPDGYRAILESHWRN", "assay": "Recombinant Mtb pantothenate synthetase (PanC) inhibitors, coupled enzyme, confirmatory (AID 375);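 further: 0% = full reaction with vehicle and 100% = no enzyme background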", "details": "coupled enzyme assay; at 10 µM, stronger effect = higher value", "units": {"inhibition": "%"}, "values": [{"smiles": "COCC(C)NC(=O)CCS(=O)(=O)c1nc(-c2ccc(OC)cc2)cc(C(F)(F)F)n1", "note": "(stereo unspecified)", "inhibition": 0}, {"smiles": "CCOC(=O)c1cc2ccc(OC)c(OC)c2c(=O)s1", "inhibition": 0}, {"smiles": "CCOc1ccc(N(CC)C(=O)COc2cc(=O)n(C)c3ccccc23)cc1", "inhibition": 0}, {"smiles": "O=C(NCc1ccccc1)C1CCCN(S(=O)(=O)c2cccnc2)C1", "note": "(stereo unspecified)", "inhibition": 0}, {"smiles": "COc1ccc(CNC(=O)CN(C(=O)c2ccc(CN3CCOCC3)o2)C2CCCC2)cc1", "inhibition": 0}, {"smiles": "O=C(O)c1ccc(S(=O)(=O)Cc2ccccc2)cc1", "inhibition": 0}, {"smiles": "CCCCn1c(SCC(=O)N2CC(=O)Nc3ccccc32)nnc1-c1ccoc1C", "inhibition": 3}, {"smiles": "Nc1nc(C2C(=O)CCCC2=O)cs1", "inhibition": 0}, {"smiles": "CCN(CC)S(=O)(=O)c1ccc2c(c1)c(=O)c(C(=O)NCCOC)cn2C", "inhibition": 1}, {"smiles": "COc1ccc(NS(=O)(=O)c2coc(C(N)=O)c2)cc1Cl", "inhibition": 0}, {"smiles": "O=C(O)CCC1(C(=O)O)OCCc2ccccc21", "note": "(stereo unspecified)", "inhibition": 8}, {"smiles": "CCOC(=O)c1cccc(NC(=O)Cn2cnc3c2c(=O)n(C)c(=O)n3C)c1", "inhibition": 4}, {"smiles": "Cc1cc(C)n(-c2ccc3cccc(NS(C)(=O)=O)c3n2)n1", "inhibition": 0}, {"smiles": "CCOC(=O)N1CCC(Nc2c(-c3ccc(C)cc3)c(=O)c2=O)CC1", "inhibition": 0}, {"smiles": "O=C1CC(N2CCN(c3cccc(C(F)(F)F)c3)CC2)C(=O)N1c1ccccc1", "note": "(stereo unspecified)", "inhibition": 0}, {"smiles": "CC[C@H]1CN2CCc3cc(OC)c(OC)cc3[C@@H]2C[C@@H]1C[C@H]1NCCc2cc(OC)c(OC)cc21", "inhibition": 0}]}]}
